Data on 13 compounds can be found in PubChem BioAssay (NCI).

Test systems include DU-145 prostate; K-562 leukemia; MALME-3M melanoma; MDA-MB-231 breast; RXF 393 renal; SF-268 CNS; SF-295 CNS; SF-539 CNS; UACC-257 melanoma; M14 melanoma.
Common to all, as to test: NCI-60 one-dose screen, 48 h (100 = growth as untreated, 0 = no growth, -100 = all killed)
Holding throughout (details): 10 µM unless noted

About 83,000 compounds went through this panel and 20% of them were active in at least one assay; those are over-represented in the sample as a whole.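 48-hour exposure, single concentration, 96-well plates; percent growth endpoint where 0 means no net growth. Active: below 10.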 A number with no mark means an inactive call. Active and inactive are the calls of the source.

In the case of `CCOC(=O)c1cn2ncnc(Oc3ccc(NC(=O)NC4CCCCC4)c(Cl)c3)c2c1C`, the growth in the assay with DU-145 prostate is 96%; with K-562 leukemia it was 82.6%; in the assay with MALME-3M melanoma, 58%; in the assay with MDA-MB-231 breast, 58.2%; with RXF 393 renal, 83.8%; in the assay with SF-268 CNS, 84.9%. Besides, the growth is 96.7% in the assay on SF-295 CNS, 51.2% with SF-539 CNS, 90% with UACC-257 melanoma and 83.9% in the assay on M14 melanoma.

With `C=C1C(=O)O[C@H]2[C@H]1CC/C(COC(=O)CSCCSCC(=O)OC/C1=C/CC[C@@]3(C)O[C@H]3[C@H]3OC(=O)C(=C)[C@@H]3CC1)=C\CC[C@@]1(C)O[C@@H]21`, the growth is 32.3% in the assay with DU-145 prostate; 1.81% (active) in the assay with K-562 leukemia; -8.71% (active) in the assay on MALME-3M melanoma; -37.2% (active) with MDA-MB-231 breast; -85.1% (active) with RXF 393 renal; 16.7% in the assay on SF-268 CNS. Moreover, the growth is 67.2% in the assay on SF-295 CNS, 1.67% (active) in the assay on SF-539 CNS, 49.9% in the assay with UACC-257 melanoma and 3.06% (active) with M14 melanoma.

On to `Cc1ccc(Cl)cc1Nc1nc(C(F)(F)F)ccc1C(=O)N/N=C/c1cccnc1`, for which the growth in the assay on DU-145 prostate is 41.5%; in the assay on K-562 leukemia, 7.72% (active); in the assay on MALME-3M melanoma it was 15%; with MDA-MB-231 breast it was 33.4%; with RXF 393 renal, 11.6%; in the assay on SF-268 CNS, 27.7%. In addition, the growth with SF-295 CNS is -20.6% (active); in the assay with SF-539 CNS, 27.1%; with UACC-257 melanoma, 28.2%; in the assay with M14 melanoma it was 47.9%.

As for `Cc1ccc(/C=C2\CN(C(=O)OC(C)(C)C)C/C(=C\c3ccc(C)cc3)C2=O)cc1`, the growth in the assay on DU-145 prostate is 38.7%; in the assay with K-562 leukemia, 3.47% (active); with MALME-3M melanoma, 83.5%; with MDA-MB-231 breast, 88.3%; in the assay on RXF 393 renal, 99.4%; in the assay on SF-268 CNS, 49.1%. The growth in the assay with SF-295 CNS is 89.9%; in the assay on SF-539 CNS, 90.4%; with UACC-257 melanoma it was 79.4%; in the assay on M14 melanoma, 43%.

With `CN(C)Cc1ccc(NC(=O)c2cncc(C#Cc3cnc(N)c4ncccc34)c2)cc1F`, the growth was 86.8% in the assay with DU-145 prostate; -4.46% (active) in the assay on K-562 leukemia; 65.6% in the assay on MALME-3M melanoma; -73.1% (active) in the assay with MDA-MB-231 breast; 40.1% in the assay on RXF 393 renal; 94% in the assay on SF-268 CNS. Also, the growth is 95.9% in the assay with SF-295 CNS, 95.4% in the assay on SF-539 CNS, 88.7% in the assay with UACC-257 melanoma and -84.5% (active) with M14 melanoma.

On to `CC(C)CCNC(=O)Cn1cccc(NC(=O)OCc2ccccc2)c1=O`, for which the growth in the assay with DU-145 prostate is 109%; in the assay with K-562 leukemia, 114%; in the assay with MALME-3M melanoma, 104%; in the assay on MDA-MB-231 breast, 107%; in the assay with RXF 393 renal, 106%; in the assay with SF-268 CNS, 102%. For the same compound, the growth was 107% in the assay on SF-295 CNS, 115% in the assay with SF-539 CNS, 104% with UACC-257 melanoma and 116% in the assay on M14 melanoma.

For the compound `O=C(/C=C/c1ccc(Cl)cc1)c1cccc(Nc2nc(Nc3ccccc3)nc(Nc3ccccc3)n2)c1`, the growth in the assay on DU-145 prostate was 121%; with K-562 leukemia, 71.4%; in the assay on MALME-3M melanoma, 95.6%; in the assay on MDA-MB-231 breast, 80.7%; in the assay on RXF 393 renal, -30.3% (active); in the assay with SF-268 CNS, 113%. The growth is 62.2% with SF-295 CNS, 116% with SF-539 CNS, 103% in the assay with UACC-257 melanoma and 94.2% with M14 melanoma.

With `Cc1cc(N)c2cc(NC(=O)/C=C\c3ccccc3Cl)ccc2n1`, the growth with DU-145 prostate was -92.8% (active); in the assay on K-562 leukemia, -31.9% (active); in the assay with MALME-3M melanoma, -76.2% (active); with MDA-MB-231 breast, -87.1% (active); in the assay on RXF 393 renal it was -78.2% (active); in the assay on SF-268 CNS it was -76.6% (active). For the same compound, the growth in the assay on SF-295 CNS is -80.4% (active); with SF-539 CNS, -91.3% (active); in the assay on UACC-257 melanoma, -49.2% (active); with M14 melanoma, -70.9% (active).

As to `N#CC1=C(c2ccc(Cl)cc2)Nc2c(c(-c3ccc(Cl)cc3)nn2-c2ccccc2)C12C(=O)Nc1ccc(Cl)cc12` (stereo not given), the growth with DU-145 prostate is 76.6%; in the assay on K-562 leukemia, 24.3%; in the assay on MALME-3M melanoma, 77%; with MDA-MB-231 breast it was 50.1%; in the assay with RXF 393 renal it was 21.3%; in the assay with SF-268 CNS, 38.2%. In addition, the growth in the assay with SF-295 CNS was 23.2%; in the assay on SF-539 CNS it was 74.2%; with UACC-257 melanoma, 63.4%; in the assay on M14 melanoma it was 41.9%.

In the case of `CCO/C=N/C1=C(C#N)C(c2ccc(OC)cc2)c2sc3c(F)cccc3c2O1` (stereo not given), the growth in the assay on DU-145 prostate was 35.8%; in the assay with K-562 leukemia, 15.1%; in the assay with MALME-3M melanoma, 60%; in the assay on MDA-MB-231 breast, 34.6%; in the assay with RXF 393 renal, 3.81% (active); in the assay with SF-268 CNS it was 44.2%. The growth with SF-295 CNS is 16.6%; in the assay with SF-539 CNS it was -23.7% (active); in the assay with UACC-257 melanoma, 71.6%; in the assay on M14 melanoma it was 22.6%.

`CC1=Nc2cnc(Nc3ccc(OCCN4CCCCC4)cc3)nc2Nc2ccccc21`: the growth is 57.8% with DU-145 prostate; 24.1% in the assay on K-562 leukemia; 58.4% with MALME-3M melanoma; 60.6% in the assay on MDA-MB-231 breast; 33.6% in the assay on RXF 393 renal; 64.9% in the assay on SF-268 CNS. For the same compound, the growth with SF-295 CNS was 76.5%; with SF-539 CNS, 69.6%; in the assay on UACC-257 melanoma it was 87.6%; in the assay on M14 melanoma, 50.6%.

On to `O=C(CCCCC1CCSS1)Nc1ncnc2n[nH]c(-c3ccc(Oc4ccccc4)cc3)c12` (stereo not given), for which the growth with DU-145 prostate is 65.6%; with K-562 leukemia it was 9.6% (active); with MALME-3M melanoma it was 109%; with MDA-MB-231 breast it was 68.3%; in the assay on RXF 393 renal it was 113%; in the assay with SF-268 CNS, 72.4%. Moreover, the growth is 102% in the assay with SF-295 CNS, 106% in the assay with SF-539 CNS, 95.2% in the assay on UACC-257 melanoma and -62.8% (active) with M14 melanoma.

Regarding `CNC(=O)c1cc(Oc2ccc3c(c2)sc2nc(-c4cc(OC)c(OC)c(OC)c4)cn23)ccn1`, the growth was 75.2% with DU-145 prostate; 29.3% in the assay with K-562 leukemia; -8.33% (active) with MALME-3M melanoma; 33.8% in the assay with MDA-MB-231 breast; 63.2% with RXF 393 renal; 72% with SF-268 CNS. Also, the growth was 51% in the assay on SF-295 CNS, 62.8% with SF-539 CNS, 49.7% in the assay on UACC-257 melanoma and 52% in the assay with M14 melanoma.
